# Screening results (PubChem BioAssay)
# Hits are enriched below; roughly 4.7% of the tested compounds scored in any of these assays.
# TRHR PAM: qHTS for Small Molecule Agonists and Allosteric Enhancers of Human TRH Receptor: Primary Screen for Enhancers; Thyrotropin-releasing hormone receptor (Homo sapiens), P34981; TRHR cells, fluo-8 calcium fluorescence, EC20 TRH enhancement; enhancement, % at 2 µM; hit rate 0.66% among 360,000; AID 493056, 2011; in the data active = enhancement above about 30%; also: 0% is about no effect
# Target sequence (P34981 whole entry, looked up): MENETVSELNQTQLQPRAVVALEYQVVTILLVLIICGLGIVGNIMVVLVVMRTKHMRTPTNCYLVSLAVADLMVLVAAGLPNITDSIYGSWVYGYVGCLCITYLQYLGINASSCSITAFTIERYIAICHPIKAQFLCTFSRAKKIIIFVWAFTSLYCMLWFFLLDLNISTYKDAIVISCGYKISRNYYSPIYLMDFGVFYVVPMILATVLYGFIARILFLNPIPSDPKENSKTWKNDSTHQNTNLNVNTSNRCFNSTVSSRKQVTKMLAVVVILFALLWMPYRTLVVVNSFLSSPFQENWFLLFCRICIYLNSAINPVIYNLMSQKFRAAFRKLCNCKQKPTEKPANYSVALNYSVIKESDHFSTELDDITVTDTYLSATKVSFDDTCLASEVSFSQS
#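 Enhancer read-out: after compound pinning and an initial kinetic agonist-mode read, an EC20 of TRH (10 nM final) was injected and fluo-8 calcium signal (Ex 480/Em 530) followed at 1 s/cycle for 100 cycles in TRHR-expressing cells.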
# TRHR agonist: qHTS for Small Molecule Agonists and Allosteric Enhancers of Human TRH Receptor: Primary Screen for Agonists. TRHR cells, calcium flux fluo-8, FDSS agonist mode. activation, % at 2 µM. hit rate 0.18% among 360,000; also: 0% is about no effect
#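 TRHR-expressing cells loaded with fluo-8 calcium dye; 23 nL library compound pin-transferred, kinetic FDSS fluorescence (Ex 480/Em 530) recorded about 180 s for agonist-induced calcium release, before a 10 nM TRH EC20 addition for potentiator mode.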
# D1 antagonist: Antagonist of Human D 1 Dopamine Receptor: qHTS; D(1A) dopamine receptor (Homo sapiens), P21728; activity change, negative = inhibition, % at 10 µM; HEK293 TREx D1 cells, calcium flux, dopamine EC80; stronger effect = lower value; hit rate 3.2% among 360,000; in the data active = activity change below about -30%; also: % is scaled to controls: 0 for no effect and ±100 for the full control effect
#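 Using tetracycline-induced force-coupled D1 Hek293 cells and a calcium dye, signals were followed for 180 s after compound, then for 180 s after EC80 dopamine, to detect inhibitors.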
# D1 ag: Allosteric Agonists of the Human D1 Dopamine Receptor: qHTS; HEK293 T-REx D1 cells, calcium flux, agonist mode; activation, % at 2 µM; hit rate 1% among 360,000; AID 504660, 2011; also: 0% is about no effect
#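 Agonism was scored from calcium flux recorded over 180 s (1 read/s) after pintool compound addition, following a 10-cycle baseline. Cells were inducible force-coupled HEK293 TREx D1, plated overnight at 30 C and loaded with no-wash calcium dye.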
# D1 PAM: Potentiators of Human D1 Dopamine Receptor: qHTS. D(1A) dopamine receptor (Homo sapiens), P21728. HEK293 TREx D1 cells, calcium flux, dopamine EC20 potentiation. potentiation, % at 10 µM. hit rate 0.036% among 360,000; in the data active = potentiation above about 30%; also: 0% is about no effect
# * = called active by the depositor; . = no result shown; ! = not confirmed by another sample. Rule as the data show it, unless noted: active = activation above about 30%; inactive = the rest.
SMILES,TRHR PAM,TRHR agonist,D1 antagonist,D1 ag,D1 PAM
Cc1ccc(S(=O)(=O)N(C)C)cc1NC(=O)Nc1ccccc1F,1,-1,-43*,5,-11
CN(CCOc1ccc(Cl)cc1)C(=O)c1ccc(S(=O)(=O)N2CCOCC2)cc1,0,0,-39*,22,-1
Fc1c(F)c(F)c(SCn2cc(Br)cn2)c(F)c1F,-5,0,0,2,-11
CSc1ccc(C2c3[nH]c4ccccc4c3CCN2C(=O)CCC2CCCC2)cc1 (stereo not drawn),3,1,-4,1,-1
CCCCn1c(CNC(=O)CCC)nc2ccccc21,3,0,-34*,-1,1
COc1ccc(CCNC(=O)CCS(=O)(=O)c2cc(Br)cc3c2N(C(C)=O)CC3)cc1OC,-11,0,3,-2,1
Cc1ccc(N=C2NC(=O)/C(=C/C=C/c3ccco3)S2)cc1,8,0,-7,2,-5
CCCNC(=O)NCCC12CC3CC(CC(C3)C1)C2,4,-1,23,9,-6
CC(C)(CO)NCc1ccccc1OCC(=O)Nc1ccccc1,-3,0,-18,6,-4
Cn1cc(S(=O)(=O)N2CCN(c3ccccc3F)CC2)c(=O)n(C)c1=O,-6,0,2,-1,-4
Cc1cccc(C(=O)NNC(=O)c2ccc(Br)cc2)c1,5,0,-5,2,1
O=C(Cn1cc(CNCc2ccccc2)nn1)Nc1cc(C(F)(F)F)ccc1Cl,3,0,0,3,-6
O=C(NC(NNc1ccc([N+](=O)[O-])cc1)(C(F)(F)F)C(F)(F)F)c1ccccc1Cl,11,-1,-38*,13,-3
Cc1ccc(C(=O)NCCc2ccc(Cl)cc2)cc1-n1c(C)nc2cccnc21,0,0,-17,2,-3
CCCNc1nc(N)nc(-c2cc(Cl)ccc2OC)n1,5,0,2,3,0
Cc1ccc(C)c(NC(=O)c2cc(-c3ccccc3O)n[nH]2)c1,-1,1,-22,2,-7
COc1cc(C(=O)Nc2ccc3nc(N4CCOCC4)sc3c2)cc(OC)c1OC,11,1,-22,1,4
CC1CC(C)CN(CCOc2cccc(Cl)c2Cl)C1 (stereo not drawn),-2,0,-35*,6,-5
CCCCC(=O)Nc1ccc(C(=O)Nc2ccc(OC)cc2[N+](=O)[O-])cc1,8,13,-18,41*,-2
O=C(N/N=C/c1ccc([N+](=O)[O-])o1)c1ccc(NS(=O)(=O)c2cccs2)cc1,6,-1,-89*,1,-3
Cc1ccc(C)c(NC(=O)C2CCCN2S(=O)(=O)c2ccc3c(c2)CCCC(=O)N3)c1 (stereo not drawn),2,0,1,1,-1
CC(=O)N1N=C(c2cccc(Cl)c2)OC1c1ccc(C(C)C)cc1 (stereo not drawn),3,1,1,4,-4
O=c1oc2cc(O)ccc2cc1-c1nnc(Nc2ccccc2F)s1,39*,187*,-4,405*,16
CCc1ccc(-n2c(SC(CC)C(=O)N(CC)CC)nc3n[nH]c(C)c3c2=N)cc1 (stereo not drawn),-1,-1,15,3,4
CCCCNCC#CCOc1cc(C)ccc1C(C)C,9,-1,6,87*,-2
SMILES,TRHR PAM,TRHR agonist,D1 antagonist,D1 ag,D1 PAM
CCc1cccc(C)c1NS(=O)(=O)c1ccc(-n2cccn2)cc1,3,-1,-47*,22,-1
Cc1cc(C(=O)COC(=O)c2ccc(O)cc2)c(C)n1CCc1ccc(F)cc1,33*,1,-1,12,-7
O=C(O)c1ccc(-c2ccc(/C=c3/sc4nc5ccccc5n4c3=O)o2)cc1Cl,5,55*,-20,48*,-5
Cc1ccc(C(=O)NCCCNC(=O)c2ccccn2)cc1,4,0,-3,1,-2
Cc1ccc2[nH]c(=O)c3cc(C(=O)N(CCCOC(C)C)Cc4ccco4)sc3c2c1,42*!,2,4,1,-2
O=C(Nc1cccc(C(F)(F)F)c1)C1CCN(S(=O)(=O)c2ccc(N3CCCC3=O)cc2)CC1,-6,1,-47*,9,-11
Cc1cc(C=C2C(=O)c3ccccc3C2=O)c(C)n1-c1ccccc1,-9,6,-1,33*,-3
Cc1ccsc1/C=N\NC(=O)c1cc(C(C)(C)C)[nH]n1,7,-1,-39*,0,-8
CCc1ccc(N/C(SC)=C(/C#N)C(N)=O)cc1,-1,1,11,-1,-5
N#Cc1c(N)nc(N2CCCC2)c(C#N)c1-c1ccc(Cl)cc1,-9,-1,-57*,3,-13
Cc1cc(NC2CCCCC2)nc(NCc2ccccc2)n1,2,4,3,55*,-4
COc1cc(NC(=O)CCc2c(C)nc3c4c(C)cc(C)nc4nn3c2C)cc(OC)c1,1,0,15,0,-1
COc1ccc2nc(N3CCN(C(=O)C4CC4)CC3)sc2c1,-4,1,.,-3,-2
O=C(COc1ccccc1F)NNC(=O)Cc1ccc(S(=O)(=O)N2CCOCC2)s1,5,0,-26,1,-3
CCN(c1ccccc1)S(=O)(=O)c1ccc(Cl)c(C(=O)N(CC2CCCO2)C2CCS(=O)(=O)C2)c1 (stereo not drawn),-7,-1,-36*,6,-3
COc1ccccc1CNC(=O)CC1N=C2c3ccccc3N=C(SCC(=O)Nc3ccc(F)cc3)N2C1=O (stereo not drawn),3,-1,-11,-2,-1
COc1ccccc1NC(=O)CN1CCC(n2nnc3cc(F)ccc32)CC1,-3,-1,-46*,1,-9
COc1ccc(CCNC(=O)C2CCC(=O)N2CCc2ccccc2)cc1OC (stereo not drawn),8,3,-32*,2,-6
CC(Cc1ccccc1)NC(=O)c1cc2ccccc2o1 (stereo not drawn),-6,-2,-7,48*,-20
Cc1cccc(-c2noc(-c3cccnc3NCc3ccco3)n2)c1,6,1,-16,10,-1
COCCCNS(=O)(=O)c1ccc(SC)cc1,-1,0,-4,3,-3
